The text below walks through data of PubChem BioAssay.

Activity calls are given as the source filed them. Unless noted, no rule for the calls is given here.

Test [1] in a line: HepG2 liver cancer cell viability effects, profiling panel, resazurin fluorescence, 24 h, PK04 Diversity Set (AID 1172). The following applies: higher = more signal. In general terms: Alamar Blue is a resazurin reagent that responds to reducing activity.
Test [2] is described as follows: basal S. cerevisiae growth modulation, no modifier, primary screen, OD600, strain BY4716, 24 h, basal condition (AID 1173). The following applies: OD600, 24 h, higher = more signal, called active from +8 up or from −8 down.
The nature of test [3]: MM1S myeloma cell viability, profiling panel, resazurin fluorescence, basal, 24 h, PK04 Diversity Set (AID 1174).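 Also: MM1S multiple myeloma cell line.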 The following applies: higher = more signal, called active from +8 up or from −8 down.
Test [4] addresses Dihydroorotate dehydrogenase (quinone), mitochondrial (Plasmodium falciparum (isolate 3D7)) (UniProt Q08210). Briefly: PfDHODH enzyme inhibitors, primary screen, biochemical, C-terminal His tag, absorbance 600 nm (AID 1175).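 Also: recombinant parasite enzyme with a five histidine tag at its C terminus.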 The following applies: DCIP absorbance 600 nm, higher = more signal, called active from +8 up or from −8 down.
Test [5] in a line: P. aeruginosa biofilm formation inhibitors, primary screen, strain PAO1, LB-PBS medium, absorbance 600 nm (AID 1176). The following applies: P. aeruginosa PAO1 growth/biofilm, A600, 12 h; higher = more signal.
Test [6] can be described thus: S. cerevisiae RM11-1a growth modifiers, primary screen, strain RM11-1a, OD600, basal, 24 h (AID 1177).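 Also: cultures grown under basal conditions with no added stressor.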 The following applies: OD600, 24 h, higher = more signal, called active from +8 up or from −8 down.
Test [7] in a line: E. coli acrAB mutant growth effects, primary screen, E. coli filamentation inducers, strain DRC39, OD650, 24 h (AID 1178).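 Also: growth measured as culture turbidity by optical density at 650 nm.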 The note with it: higher = more signal, called active from +8 up or from −8 down.
Test [8] in a line: E. coli acrAB mutant growth effects, primary screen, E. coli filamentation inducers, strain DRC39, OD650, 48 h (AID 1179).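 Also: screen aims at cell division blockers that make cells filament.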 The note with it: E. coli DRC39 delta-acrAB growth, higher = more signal, called active from +8 up or from −8 down.
Test [9] can be described thus: RPMI8226 myeloma cell viability, profiling panel, resazurin fluorescence, basal, 24 h, PK04 Diversity Set (AID 1180).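 Also: RPMI8826 multiple myeloma cell line at 5000 cells per well.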 The note with it: higher = more signal.
The target of test [10] is E3 ubiquitin-protein ligase XIAP (Homo sapiens) (UniProt P98170). Briefly: XIAP binders, primary screen, biophysical, small-molecule microarray, fluorescence 635 nm (AID 1181).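 Also: score merges 667 nm emission and signal to noise over triplicate slides.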 The note with it: small-molecule microarray binding, higher = more signal.
In test [11] the test system is XIP peptide (Xip251-270) binding. Briefly: small-molecule binders of XIP peptide, primary screen, biochemical, small-molecule microarray, fluorescence 635/667 nm, 0.1 µg/mL protein (AID 1182). The following applies: fluorescent protein binding, 635 nm, higher = more signal, called active from +8 up or from −8 down.
The subject of another test is XIP peptide (Xip251-270). Briefly: small-molecule binders of XIP peptide, primary screen, biochemical, small-molecule microarray, fluorescence 635/667 nm, 0.5 µg/mL protein (AID 1183). The following applies: small-molecule microarray binding, fluorescence 635 nm; higher = more signal.
The nature of test [12]: Plasmodium falciparum growth inhibition, primary screen, strain 3D7, DAPI fluorescence, 100 nL (AID 1184).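 Also: parasites grown inside human red blood cells in medium with human serum.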 The following applies: P. falciparum 3D7 growth, 3 d, higher = more signal.
Test [13] addresses Homeobox protein Hox-A13 (Mus musculus) (UniProt Q62424). Briefly: inhibitors of HoxA13-DNA binding, primary screen, biochemical, fluorescence polarization, labeled oligonucleotide (AID 1185). The note with it: 15 min, higher = more signal, called active from +8 up or from −8 down. A general note: In fluorescence polarisation assays a small probe gives low polarisation when free and higher when bound to something large.

The nature of test [14]: inhibitors of hydroxyurea-induced Chk1 phosphorylation, primary screen, imaging, HeLa, phospho-Chk1 antibody, percent positive cells (AID 1186). The following applies: hydroxyurea-induced phospho-Chk1 immunofluorescence imaging, higher = more signal.
Test [15] can be described thus: inhibitors of hydroxyurea-induced Chk1 phosphorylation, primary screen, imaging, HeLa, phospho-Chk1 nuclear intensity (AID 1187). The note with it: hydroxyurea-induced phospho-Chk1 immunofluorescence imaging, higher = more signal.

E3 ubiquitin-protein ligase XIAP (Homo sapiens), sequence (P98170 whole entry, looked up): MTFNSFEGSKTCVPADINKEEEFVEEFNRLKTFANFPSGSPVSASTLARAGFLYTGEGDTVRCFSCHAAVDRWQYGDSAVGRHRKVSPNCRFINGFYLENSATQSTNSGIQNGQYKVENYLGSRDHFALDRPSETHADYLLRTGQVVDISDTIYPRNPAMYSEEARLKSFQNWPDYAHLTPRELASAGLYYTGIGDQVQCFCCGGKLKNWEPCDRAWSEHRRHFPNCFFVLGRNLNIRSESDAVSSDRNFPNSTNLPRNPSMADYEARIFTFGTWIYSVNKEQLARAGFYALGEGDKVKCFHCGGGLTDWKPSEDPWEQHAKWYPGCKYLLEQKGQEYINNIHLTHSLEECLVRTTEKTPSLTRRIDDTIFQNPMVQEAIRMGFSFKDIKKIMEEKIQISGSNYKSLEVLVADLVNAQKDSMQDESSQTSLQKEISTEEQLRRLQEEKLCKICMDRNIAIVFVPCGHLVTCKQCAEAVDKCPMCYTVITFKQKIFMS
Dihydroorotate dehydrogenase (quinone), mitochondrial (Plasmodium falciparum (isolate 3D7)), sequence (Q08210 whole entry, looked up): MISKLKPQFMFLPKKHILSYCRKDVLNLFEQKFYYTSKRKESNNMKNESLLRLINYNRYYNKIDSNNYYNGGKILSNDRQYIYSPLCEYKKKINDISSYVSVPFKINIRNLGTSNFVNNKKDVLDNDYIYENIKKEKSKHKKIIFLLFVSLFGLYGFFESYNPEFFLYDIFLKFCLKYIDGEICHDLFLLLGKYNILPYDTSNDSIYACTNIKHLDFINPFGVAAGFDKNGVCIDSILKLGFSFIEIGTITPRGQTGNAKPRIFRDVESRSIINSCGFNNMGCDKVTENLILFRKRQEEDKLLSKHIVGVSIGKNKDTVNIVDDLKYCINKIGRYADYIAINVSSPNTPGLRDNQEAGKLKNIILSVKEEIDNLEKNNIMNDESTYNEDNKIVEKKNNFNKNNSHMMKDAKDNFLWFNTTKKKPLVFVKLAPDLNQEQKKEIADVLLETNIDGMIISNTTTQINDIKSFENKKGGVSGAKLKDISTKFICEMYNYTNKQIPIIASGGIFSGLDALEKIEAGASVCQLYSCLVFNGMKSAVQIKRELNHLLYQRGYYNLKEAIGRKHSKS
Homeobox protein Hox-A13 (Mus musculus), sequence (Q62424 whole entry, looked up): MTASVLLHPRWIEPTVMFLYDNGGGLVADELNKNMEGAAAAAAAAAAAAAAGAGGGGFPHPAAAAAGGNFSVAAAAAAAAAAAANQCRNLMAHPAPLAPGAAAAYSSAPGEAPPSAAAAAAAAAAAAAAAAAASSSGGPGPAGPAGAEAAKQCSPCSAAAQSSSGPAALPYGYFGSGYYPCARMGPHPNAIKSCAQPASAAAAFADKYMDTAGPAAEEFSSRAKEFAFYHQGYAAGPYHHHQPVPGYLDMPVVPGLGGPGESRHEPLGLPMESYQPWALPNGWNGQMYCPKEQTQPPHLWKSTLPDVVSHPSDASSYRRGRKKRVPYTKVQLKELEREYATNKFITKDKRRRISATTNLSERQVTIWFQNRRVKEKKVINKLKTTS

As to `COC(=O)[C@@]1(Cc2ccccc2)[C@H]2c3cc(C(=O)N(C)C)n(Cc4ccccc4)c3C[C@H]2CN1C(=O)c1ccccc1`, the z-score in test [1] is -0.853; in test [2] it was 2.1 (inactive); in [3], -1.5 (inactive); in test [5], 0.246 (inactive); in [6], 1.6 (inactive); in [7], -0.656 (inactive). For the same compound, the z-score in test [8] is -0.411 (inactive); in test [9], -1.05; in test [12] it was -1.43; in [13], -5.49 (inactive); in test [14] it was 1.54 (inactive); in test [15] it was 0.928 (inactive). Also, the composite z-score in test [4] was -0.252 (inactive); in test [10], 0.294; in [11], 0.394 (inactive); in the test on XIP peptide (Xip251-270), 0.225.
As for `CN(C)CCCC[C@@H]1NC(=O)[C@@H]2C[C@H](C(=O)NCCCCCN)[C@H](c3ccc(O)cc3)N2C1=O`, the z-score in [1] was -0.24; in [2] it was -0.235 (inactive); in test [3] it was -0.507 (inactive); in [5], -0.0491 (inactive); in [6], -0.361 (inactive); in test [7], 0.591 (inactive). The z-score in test [8] was 1.09 (inactive); in [9], -0.948; in [12] it was 0.336; in test [13], -1.21 (inactive); in [14], -0.538 (inactive); in test [15], -0.472 (inactive). Moreover, the composite z-score in test [4] is -1.33 (inactive); in [10] it was -0.134; in test [11], 0.633 (inactive); with XIP peptide (Xip251-270) it was 0.433.
Regarding `OCCCc1cc[n+](Cc2cccc(OC(F)(F)F)c2)cc1`, the z-score in [1] was 0.887; in test [2], -1.08 (inactive); in test [3], 0.499 (inactive); in [5], 0.0898 (inactive); in [6] it was 0.616 (inactive); in test [7], 0.453 (inactive). Also, the z-score in [8] is 0.159 (inactive); in test [9], -0.326; in test [12] it was -1.47; in [13], -3.06 (inactive); in [14], -0.284 (inactive); in [15], -0.678 (inactive). For the same compound, the composite z-score is -3.59 (inactive) in [4], 0.337 in [10], 0.307 (inactive) in [11] and 0.768 in the test on XIP peptide (Xip251-270).
Turning to `C=C(/C(=C/C[C@@H](OC(=O)c1ccncc1)c1ccc(CO)o1)c1cc(C(=O)OC)ccc1OC)C(C)C`, the z-score in test [1] was -0.512; in [2], -0.128 (inactive); in [3] it was -0.51 (inactive); in test [5], 0.519 (inactive); in test [6] it was -0.0289 (inactive); in [7], 0.885 (inactive). Also, the z-score in test [8] was 0.64 (inactive); in [9], -0.533; in test [12] it was -1.01; in test [13] it was -4.08 (inactive); in test [14] it was -0.471 (inactive); in [15], 0.811 (inactive). The composite z-score is -1.49 (inactive) in [4], -0.187 in test [10], 0.18 (inactive) in test [11] and 0.813 in the test on XIP peptide (Xip251-270).
Take `COCCOC(=O)N1C(=O)[C@@]2(c3ccccc31)[C@H](c1ccc(O)cc1)N1[C@H](c3ccccc3)[C@H](c3ccccc3)OC(=O)[C@H]1[C@@H]2C(N)=O`: the z-score in test [1] is -0.701; in test [2], 0.652 (inactive); in [3], -0.916 (inactive); in test [5] it was 0.125 (inactive); in [6], 0.623 (inactive); in [7], 0.596 (inactive). Besides, the z-score in [8] is 0.687 (inactive); in test [9], -1.01; in test [12] it was 0.346; in test [13], -5.26 (inactive); in [14] it was -0.0882 (inactive); in test [15], -0.282 (inactive). Moreover, the composite z-score is -0.766 (inactive) in test [4], 0.0228 in [10], -0.728 (inactive) in test [11] and -0.0106 with XIP peptide (Xip251-270).
As for `CN1C(=O)C2C=CC(C(O)C(c3ccccc3)c3ccccc3)N(Nc3ccccc3)C2C1=O` (stereo not given), the z-score in [1] is -0.562; in test [2], -2.21 (inactive); in test [3] it was -0.978 (inactive); in [5], 1.16 (inactive); in test [6] it was -0.238 (inactive); in [7], -1.31 (inactive). Moreover, the z-score in test [8] was -1.38 (inactive); in test [9] it was -1.2; in test [12], 0.608; in test [13] it was -4.01 (inactive); in [14], 0.535 (inactive); in test [15] it was -0.0171 (inactive). Also, the composite z-score in [4] is 0.0016 (inactive); in [10], 0.21; in [11], 0.0848 (inactive); in the test on XIP peptide (Xip251-270), 0.68.
As for `CN(C)CCCN1C(=O)[C@@]2(c3ccc([N+](=O)[O-])cc3)CC(=O)N(C3CCCCC3)[C@@H]2c2ccc(CO)cc21`, the z-score is 1.57 in test [1]; -1.28 (inactive) in test [2]; 1.11 (inactive) in test [3]; -0.6 (inactive) in [5]; -1.45 (inactive) in [6]; 0.244 (inactive) in test [7]. The z-score in [8] is 0.876 (inactive); in [9], 1.12; in test [12] it was 0.615; in test [13], -0.595 (inactive); in [14] it was -0.659 (inactive); in test [15], -0.648 (inactive). The composite z-score in test [4] is -3.88 (inactive); in test [10], -0.0374; in test [11], -0.157 (inactive); with XIP peptide (Xip251-270) it was -0.0092.
Consider `C/C=C/[C@H](CCn1cc([C@H](O)c2ccccc2)nn1)[Si](C)(C)c1ccc(OC)cc1`, for which the z-score in [1] is 0.0881; in test [2] it was -0.289 (inactive); in test [3] it was 0.183 (inactive); in test [5] it was 0.626 (inactive); in test [6] it was 0.15 (inactive); in test [7], 0.265 (inactive). Also, the z-score in [8] is -0.0867 (inactive); in test [9] it was -0.187; in test [12], 1.03; in [13], -5.59 (inactive); in test [14], -0.131 (inactive); in [15] it was -0.28 (inactive). Besides, the composite z-score in test [4] was -0.393 (inactive); in test [10], -0.0936; in [11], -0.0661 (inactive); in the test with XIP peptide (Xip251-270), 0.634.
Turning to `CCCCCCCCCCC(O)C1C=CC2C(=O)N(c3ccccc3)C(=O)C2N1Nc1ccc([N+](=O)[O-])cc1` (stereo not given), the z-score in test [1] was -0.573; in [2], 0.673 (inactive); in test [3], -0.0843 (inactive); in test [5] it was 0.285 (inactive); in test [6] it was 0.0401 (inactive); in [7], -0.552 (inactive). The z-score in [8] was 0.0458 (inactive); in test [9], -1.11; in test [12] it was -0.338; in test [13], -2.71 (inactive); in test [14] it was 0.346 (inactive); in test [15], -0.444 (inactive). For the same compound, the composite z-score is -0.838 (inactive) in test [4], -0.126 in test [10], 0.812 (inactive) in [11] and 0.801 in the test with XIP peptide (Xip251-270).
For `O=C1O[C@@H](c2ccccc2)[C@@H](c2ccccc2)N2[C@@H](c3ccc(O)cc3)[C@]3(C(=O)Nc4ccc(C#CCCO)cc43)[C@@H](C(=O)O)[C@H]12`, the z-score in test [1] is 0.259; in [2], -1.01 (inactive); in test [3] it was 0.519 (inactive); in [5], 0.201 (inactive); in test [6], -0.261 (inactive); in test [7], 0.151 (inactive). In addition, the z-score in test [8] is 0.67 (inactive); in test [9] it was 0.545; in test [12], -0.63; in test [13] it was -4.56 (inactive); in test [14] it was 0.0686 (inactive); in [15], 0.632 (inactive). The composite z-score in [4] is -2.07 (inactive); in test [10], 0.511; in [11] it was 0.665 (inactive); in the test with XIP peptide (Xip251-270), 0.785.
